Inconclusive results are not listed. Calls of active or inactive are those of the source. Calls follow the shape of the dose curve; as a rule, active = well fitted curve in the direction sought with a large enough effect; inconclusive = small, poorly fitted or top-dose-only effect, or another doubt; inactive = no such curve, though single readings can be large; an effect the other way counts as inactive or inconclusive.
Experiments:
[1] = HEK293 18hr Apoptosis Induction qHTS against the NCATS CANVASS Library (AID 1347357); also: 0% is about no effect
Summary of the method: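 Luminescent caspase-3/7 signal is measured in HEK293 cells exposed for 18 hours to an 11-point concentration series; doxorubicin serves as the plate control.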

[2] = HPAF-II 12hr Apoptosis Induction qHTS against the NCATS CANVASS Library (AID 1347358); also: potency is read from the fitted curve at half-maximal effect; as to caspase activation: 0% is about no effect
Summary of the method: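 HPAF-II cells (500/well, DMEM + 10% FBS) were exposed to compounds for 12 hours at 37 degrees C. Caspase-3/7 activity was then read by Caspase-Glo 3/7 luminescence after 15 min at room temperature.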

[3] = HEK293 24hr Apoptosis Induction qHTS against the NCATS CANVASS Library (AID 1347359); also: 0% is about no effect
Summary of the method: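 HEK293 cells (500/well, DMEM + 10% FBS) were exposed to compounds in an 11-point series for 24 hours at 37 degrees C, then caspase-3/7 activity was read by Caspase-Glo DEVD luciferase luminescence after 15 min.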

[4] = HPAF-II 18hr Apoptosis Induction qHTS against the NCATS CANVASS Library (AID 1347360); also: potency is read from the fitted curve at half-maximal effect; as to caspase activation: 0% is about no effect
Summary of the method: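 Apoptosis was scored as caspase-3/7 activity in HPAF-II pancreatic cancer cells treated 18 hours with an 11-point concentration series.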

[5] = HEK293 12hr Apoptosis Induction qHTS against the NCATS CANVASS Library (AID 1347361); also: 0% is about no effect
Summary of the method: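 Apoptosis in HEK293 was scored as caspase-3/7 luminescence following 12 h treatment with a compound concentration series in qHTS format.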

[6] = target: Luciferin 4-monooxygenase (Photinus pyralis) (UniProt P08659); test: Firefly luciferase counterscreen qHTS: Assay Interference Panel against the NCATS CANVASS Library (AID 1347363); also: series mostly up to about 57 µM; 0% is about no effect
Summary of the method: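 Purified P. pyralis luciferase was added to compounds (11-point series) preincubated 15 min at room temperature with substrate containing 0.013 mM D-luciferin and 0.013 mM ATP; luminescence was read after 5 min.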

[7] = KB-3-1 Cancer Cell Toxicity qHTS against the NCATS CANVASS Library (AID 1347366); also: nearly all actives have a fitted effect of over 75% in size; also: potency is read from the fitted curve at half-maximal effect
Summary of the method: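 Seed KB-3-1 cells at 500/well in DMEM with 10% FBS, add compounds, incubate 72 hr at 37C and 5% CO2, then add CellTiter-Glo and read luminescence after 10 minutes.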

[8] = qHTS for ATAD5 Agonist screened against the NCATS CANVASS Library (AID 1347367);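 also: luciferase reporter driven by ATAD5 which rises upon DNA damage; 0% is about no effect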
Summary of the method: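 Step one plated reporter cells and let them acclimate 5hr. Step two pinned compounds with MMS as positive and 0.46% DMSO as negative control. After 16hr incubation, fluorescence viability then luminescence were read.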

[9] = qHTS for ATAD5 Antagonist screened against the NCATS CANVASS Library (AID 1347370); also: nearly all actives have a fitted effect of over 65% in size; also: potency is read from the fitted curve at half-maximal effect;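 as to activity change, negative = inhibition: HEK293T cells carrying an ATAD5 luciferase reporter co-treated with 10 µM 5-fluorouridine; series mostly up to about 46 µM; % is scaled to controls: 0 for no effect and ±100 for the full control effect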
Summary of the method: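 HEK293T cells with a stably integrated ATAD5-controlled luciferase reporter were exposed to compounds (11-pt) alongside 10 uM 5-fluorouridine as ATAD5 stabilizer for 16hr at 37C. Viability was read by CellTiter-Fluor fluorescence, then ATAD5 by luminescence.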

[10] = J3T Cancer Cell Toxicity qHTS against the NCATS CANVASS Library (AID 1347371); also: potency is read from the fitted curve at half-maximal effect;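 as to activity change, negative = cytotoxicity: J3T is a canine glioma cancer cell line seeded at 500 cells per well; series mostly up to about 46 µM; % is scaled to controls: 0 for no effect and ±100 for the full control effect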
Summary of the method: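 J3T dog glioma cells (500 cells/well) were exposed to compounds in an 11-point series for 72 hr at 37C, 5% CO2. Cytotoxicity was read as ATP content by CellTiterGlo luminescence.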

[11] = target: Nuclear receptor subfamily 1 group I member 3 (Homo sapiens) (UniProt Q14994); test: qHTS for Constitutive Androstane Receptor (CAR) Antagonist screened against the NCATS CANVASS Library (AID 1347372); also: potency is read from the fitted curve at half-maximal effect;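 as to activity change, negative = inhibition: cells stimulated with 50 nM CITCO agonist so inhibition reflects antagonism; series mostly up to about 46 µM; % is scaled to controls: 0 for no effect and ±100 for the full control effect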
Summary of the method: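 HepG2 cells stably carrying hCAR and a CYP2B6-2.2kb luciferase reporter were exposed to compounds plus 50 nM CITCO for 24hr at 37C. CAR activity was read by ONE-Glo luminescence, with viability measured first by CellTiter-Fluor.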

[12] = target: Nuclear receptor subfamily 1 group I member 3 (Homo sapiens) (UniProt Q14994); test: qHTS for Constitutive Androstane Receptor (CAR) Agonist screened against the NCATS CANVASS Library (AID 1347373);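 also: every well also contained 1.5 µM PK11195 alongside the test compound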; also: potency is read from the fitted curve at half-maximal effect; as to activation: 0% is about no effect
Summary of the method: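 HepG2 cells stably expressing hCAR and a CYP2B6-2.2kb luciferase reporter were treated for 24hr at 37C with compounds (11-point qHTS) in the presence of 1.5uM PK11195. Reporter activation was read by ONE-Glo luminescence.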

[13] = qHTS for Hypoxia signaling pathway (HIF-1) agonists against the NCATS CANVASS Library (AID 1347375); also: 0% is about no effect
Summary of the method: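 HRE-bla ME-180 cells (beta-lactamase reporter under hypoxia responsive element) in 0.5% dialyzed FBS medium, 5 h at 37C, then compound 17 h, 11-point qHTS series. CCF4-AM FRET substrate 2 h RT; 460/530 nm emission read.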

[14] = qHTS for Inflammasome Signaling Inhibitors: IL-1-beta AlphaLISA screen against the NCATS CANVASS Library (AID 1347379);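 also: human THP-1 cells primed with LPS then triggered with ATP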;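 as to activity change, negative = inhibition: secreted IL-1B measured as AlphaLISA emission at 615 nm; % is scaled to controls: 0 for no effect and ±100 for the full control effect; lower signal means less IL-1B release which is the wanted effect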
Summary of the method: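 Human THP-1 cells were pretreated 1 hr at 37 °C with compounds (up to 57.5 uM final), then stimulated with LPS (250 ng/mL final) and ATP (1.25 mM final). Secreted IL-1B was read by AlphaLISA after 16 hr.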

[15] = Inflammasome Signaling qHTS Counterscreen: IL-1-beta AlphaLISA counterscreen against the NCATS CANVASS Library (AID 1347381);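 also: cell-free check with purified IL-1β in medium and no THP-1 cells; series mostly up to about 57 µM; 0% is about no effect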
Summary of the method: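 To flag interference with the AlphaLISA read-out, a known amount of purified IL-1-beta (4 pg) replaced cell supernatant. Detection used anti-IL-1-beta acceptor beads, biotinylated antibody and streptavidin donor beads at room temperature.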

[16] = Cytotoxicity qHTS for assessment of Hepg2 cells membrane integrity screened against the NCATS CANVASS Library (AID 1347387)
Summary of the method: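 HepG2 cells (2000/well) attached overnight at 37C, then received compounds in an 11-point series at 0.59 nM - 46 uM final for 5 hr. LDH release was detected fluorometrically (ex 560/em 590 nm) with CytoTox-ONE reagent after 10 min at room temperature.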

[17] = qHTS for activators of dead-cell proteases activity screened against the NCATS CANVASS Library (AID 1347392);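 also: luminescence from protease leaking out of membrane-damaged cells cleaving impermeant substrate; 0% is about no effect; rising signal means more cytotoxicity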
Summary of the method: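 HepG2 cells (2000/well) attached 18 h at 37C, then exposed 5 h to compounds (11-point qHTS). Dead-cell protease activity read as luminescence from cell-impermeant AAF-aminoluciferin substrate after 15 min at room temperature.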

[18] = Viability qHTS for inhibitors of the SERCaMP assay screened against the NCATS CANVASS Library (AID 1347400); also: nearly all actives have a fitted effect of over 70% in size; also: potency is read from the fitted curve at half-maximal effect; as to activity change, negative = cytotoxicity: series mostly up to about 92 µM; % is scaled to controls: 0 for no effect and ±100 for the full control effect
Summary of the method: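 SH-SY5Y-GLuc SERCaMP MJH297-derived cells (1000 cells/well) were pre-incubated 4 h at 37C, then exposed to compounds for 48 h. Viability was read as CellTiter-Glo luminescence; bortezomib served as positive control.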

[19] = tested on: NAD(P)H diaphorase (Clostridium kluyveri); test: Diaphorse counterscreen qHTS: Assay Interference Panel against the NCATS CANVASS Library (AID 1347362); also: potency is read from the fitted curve at half-maximal effect; as to activity change, negative = inhibition: 0% is about no effect
Summary of the method: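 Clostridium kluyveri diaphorase in PBS with 0.01% Tween-20 was preincubated 15 min at room temperature in the dark with compounds (11-point series). Resorufin fluorescence (ex 525/20, em 598/25) was read 5 min after adding resazurin/NADH.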

[20] = 10-beta competent E. coli microbial cell viability qHTS against the NCATS CANVASS Library (AID 1347376); also: series mostly up to about 46 µM; 0% is about no effect
Summary of the method: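 10-beta competent E. coli (0.9 OD culture diluted to 0.2 OD) exposed to compounds in an 11-point qHTS series, incubated overnight at 37C, 5% CO2. Viability read as ATP by BacTiter-Glo luminescence after 20 min at room temperature.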

Sequence of Nuclear receptor subfamily 1 group I member 3 (Homo sapiens) (Q14994 whole entry, looked up): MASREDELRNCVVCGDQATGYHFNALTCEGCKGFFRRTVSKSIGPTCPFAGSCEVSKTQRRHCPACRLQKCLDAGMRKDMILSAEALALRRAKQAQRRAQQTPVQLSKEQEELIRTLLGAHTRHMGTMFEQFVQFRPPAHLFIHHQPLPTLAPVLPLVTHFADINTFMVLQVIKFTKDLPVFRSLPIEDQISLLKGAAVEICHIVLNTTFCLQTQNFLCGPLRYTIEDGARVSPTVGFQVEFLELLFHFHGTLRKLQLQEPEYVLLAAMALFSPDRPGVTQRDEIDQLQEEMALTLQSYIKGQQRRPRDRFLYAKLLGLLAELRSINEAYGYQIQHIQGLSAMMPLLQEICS
Sequence of Luciferin 4-monooxygenase (Photinus pyralis) (P08659 whole entry, looked up): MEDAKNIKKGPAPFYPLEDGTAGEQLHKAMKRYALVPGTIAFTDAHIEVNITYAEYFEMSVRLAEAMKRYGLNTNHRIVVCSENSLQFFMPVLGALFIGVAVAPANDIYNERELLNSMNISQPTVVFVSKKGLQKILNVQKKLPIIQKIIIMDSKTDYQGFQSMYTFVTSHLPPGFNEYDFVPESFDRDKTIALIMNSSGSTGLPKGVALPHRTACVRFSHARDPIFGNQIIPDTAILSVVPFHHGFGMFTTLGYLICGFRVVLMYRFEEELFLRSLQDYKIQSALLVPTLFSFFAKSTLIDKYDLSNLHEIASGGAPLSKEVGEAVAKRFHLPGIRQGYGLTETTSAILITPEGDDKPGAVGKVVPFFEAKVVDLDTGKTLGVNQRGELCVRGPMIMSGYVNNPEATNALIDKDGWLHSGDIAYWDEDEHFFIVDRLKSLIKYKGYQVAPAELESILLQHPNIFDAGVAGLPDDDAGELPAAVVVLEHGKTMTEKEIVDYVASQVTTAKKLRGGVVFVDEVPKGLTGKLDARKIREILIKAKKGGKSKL

Cc1occ2c1C(=O)c1c(cc(O)c(O)c1O)C2=O
inactive: Potency [1] | Potency [2] | Potency [3] | Potency [4] | outcome [5] | Potency [6] | Potency [7] | Potency [8] | Potency [9] | Potency [10] | Potency [11] | Potency [12] | outcome [13] | Potency [14] | outcome [15] | outcome [16] | Potency [17] | Potency [18]

C=C(C)CC[C@H](Cc1c(O)cc(O)c2c1O[C@H](c1ccc(O)cc1)CC2=O)C(=C)C
inactive: Potency [1] | Potency [2] | Potency [3] | Potency [4] | outcome [5] | Potency [19] | Potency [6] | Potency [8] | Potency [11] | outcome [20] | Potency [14] | outcome [15] | outcome [16] | Potency [17] | Potency [18]
active: Potency [9] 23.4 µM

COc1cc2c(cc1OC)[C@@H](c1ccc3c(c1)OCO3)C(C)C(C)C2=O (stereo not given in full)
inactive: Potency [1] | Potency [2] | Potency [3] | Potency [4] | outcome [5] | Potency [19] | Potency [6] | Potency [8] | Potency [10] | Potency [11] | outcome [13] | outcome [20] | Potency [14] | outcome [15] | outcome [16] | Potency [17] | Potency [18]
active: Potency [9] 26.3 µM | Potency [12] 18.6 µM

C=C1CC[C@@H](Br)C(C)(C)[C@]12CC=C(C)C(=O)C2
inactive: Potency [1] | Potency [2] | Potency [3] | Potency [4] | outcome [5] | Potency [19] | Potency [6] | Potency [7] | Potency [8] | Potency [9] | Potency [10] | Potency [11] | outcome [13] | outcome [20] | Potency [14] | outcome [15] | outcome [16] | Potency [17] | Potency [18]

COc1cc(C2OCC3C(c4ccc(O)c(OC)c4)OCC23)ccc1O (stereo not given)
inactive: caspase activation [1] 1.93% [at 9.19 µM] | caspase activation [2] 6.04% [at 9.19 µM] | activation [3] 6.68% [at 9.19 µM] | caspase activation [4] -1.71% [at 9.19 µM] | caspase activation [5] 3.13% [at 9.19 µM] | activity change, negative = inhibition [19] 1.68% [at 11.5 µM] | activity change, negative = inhibition [6] 1.7% [at 11.5 µM] | outcome [7] inactive [at 9.19 µM] | activation [8] 3.68% [at 9.19 µM] | activity change, negative = inhibition [9] -9.99% [at 9.19 µM] | activity change, negative = cytotoxicity [10] 0.397% [at 9.19 µM] | activity change, negative = inhibition [11] 9.55% [at 9.19 µM] | activation [12] 1.13% [at 9.19 µM] | activation [13] -1.39% [at 7.64 µM] | activity change, negative = cytotoxic [20] -5.45% [at 9.19 µM] | activity change, negative = inhibition [15] -8.43% [at 11.5 µM] | cytotoxicity (LDH release) [16] 0.144 [at 9.19 µM] | activation (cytotoxicity) [17] 4.3% [at 9.19 µM] | activity change, negative = cytotoxicity [18] -10.2% [at 18.4 µM]

C/C=C/C1C=CC2CC(C)CC(C)C2C1C(=O)CC(=O)NC(CO)C/C=C/CCCCC (stereo not given)
active: Potency [9] 23.4 µM
inactive: Potency [1] | Potency [2] | Potency [3] | Potency [4] | outcome [5] | Potency [6] | Potency [7] | Potency [8] | Potency [10] | Potency [11] | Potency [12] | outcome [13] | outcome [20] | outcome [15] | outcome [16] | Potency [17] | Potency [18]

CC[C@H]1[C@H](C)[C@H](c2cc(OC)c(OC)cc2OC)[C@@H](C)[C@H](c2cc(OC)c(OC)cc2OC)[C@@]12C=C(OC)C(=O)C=C2OC
inactive: Potency [2] | Potency [4] | Potency [6] | Potency [8] | Potency [10] | Potency [11] | Potency [12] | outcome [13] | outcome [20] | outcome [15] | outcome [16] | Potency [17]
active: Potency [19] 21.6 µM

C[n+]1cc2cc(C(N)=O)[nH]c3c(=N)c(Cl)c(N)c1c23
inactive: Potency [1] | Potency [2] | Potency [3] | Potency [4] | outcome [5] | Potency [6] | Potency [7] | Potency [8] | Potency [9] | Potency [10] | Potency [11] | Potency [12] | outcome [13] | outcome [20] | Potency [14] | outcome [15] | outcome [16] | Potency [17]
active: Potency [19] 15.3 µM | Potency [18] 42.8 µM

COc1cc2c(c(O)c1O)C(=O)c1c(coc1C)C2=O
inactive: Potency [1] | Potency [2] | Potency [3] | Potency [4] | outcome [5] | Potency [7] | Potency [8] | Potency [9] | Potency [11] | outcome [13] | outcome [15] | outcome [16] | Potency [17]
active: Potency [19] 4.31 µM | Potency [10] 26.4 µM | Potency [14] 24.3 µM | Potency [18] 15.2 µM

C/C(=C\CC[C@@H](C)[C@H]1CC[C@]2(C)C3=CCC4C(C)(C)[C@@H](O)C[C@@H](O)[C@]4(C)C3[C@H](O)C[C@@]12C)CO (stereo not given in full)
inactive: Potency [1] | Potency [2] | Potency [3] | Potency [4] | outcome [5] | Potency [6] | Potency [7] | Potency [8] | Potency [9] | Potency [10] | Potency [11] | Potency [12] | outcome [13] | outcome [20] | Potency [14] | outcome [15] | outcome [16] | Potency [17] | Potency [18]

COc1cc(O)c(C(=O)[C@@H]2[C@H](CC=C(C)C)C(C)=CC[C@H]2c2ccccc2)c(O)c1
active: Potency [7] 20.9 µM | Potency [11] 33.1 µM
inactive: Potency [3] | outcome [5] | Potency [19] | Potency [6] | Potency [8] | Potency [9] | Potency [10] | Potency [12] | outcome [20] | outcome [15] | outcome [16] | Potency [17]

COc1cc(/C=C/C(=O)OC[C@@H](Cc2ccc(O)c(OC)c2)[C@@H](COC(=O)/C=C/c2ccc(O)c(OC)c2)Cc2ccc(O)c(OC)c2)ccc1O
active: Potency [2] 11.8 µM | Potency [4] 8.33 µM | Potency [7] 20.9 µM | Potency [9] 1.48 µM | Potency [14] 15.3 µM
inactive: Potency [19] | Potency [6] | Potency [8] | Potency [10] | Potency [11] | Potency [12] | outcome [20] | outcome [15]

— PubChem BioAssay (NCATS)
